The values that follow come from PubChem BioAssay (Tox21).

Each structure is given as a SMILES string. Results filed as inconclusive are left out. Unmarked numbers belong to inactive results. Calls of active or inactive are those of the source. Calls come from the whole dose curve; as a rule, active = well fitted inhibition curve with a large enough effect in the repeat runs; inconclusive = weak or mixed curves; inactive = no such curve, though single readings can be large or run the other way.
% is set by controls: 0 for no effect and ±100 for the full control effect; potency is the fitted concentration of half-maximal effect.

Sequence of Cytochrome P450 2C9 (Homo sapiens) (P11712 whole entry, looked up): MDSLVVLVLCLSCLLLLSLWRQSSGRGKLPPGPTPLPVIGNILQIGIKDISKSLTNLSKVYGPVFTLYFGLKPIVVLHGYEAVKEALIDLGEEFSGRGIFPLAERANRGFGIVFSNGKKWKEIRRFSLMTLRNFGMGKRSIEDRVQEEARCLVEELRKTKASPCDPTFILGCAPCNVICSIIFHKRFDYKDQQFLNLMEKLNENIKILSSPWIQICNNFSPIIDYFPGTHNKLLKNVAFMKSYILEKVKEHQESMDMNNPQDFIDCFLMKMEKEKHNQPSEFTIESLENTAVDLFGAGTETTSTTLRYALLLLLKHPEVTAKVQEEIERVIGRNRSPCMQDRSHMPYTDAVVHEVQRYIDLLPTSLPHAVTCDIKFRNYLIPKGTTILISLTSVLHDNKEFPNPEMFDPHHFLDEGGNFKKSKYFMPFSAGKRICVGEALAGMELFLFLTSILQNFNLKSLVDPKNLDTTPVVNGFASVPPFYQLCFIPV

The assay concerns the target Cytochrome P450 2C9 (Homo sapiens) (UniProt P11712). Description: Cytochrome P450 Family 2 Subfamily C Member 9 (CYP2C9) small molecule antagonists: luciferase reporter qHTS assay (AID 1671198). Note: nearly all actives have a fitted effect of over 50% in size. Conditions: P450-Glo CYP2C9 enzyme assay, luciferin luminescence; series mostly up to 115 µM; activity change, negative = inhibition: at the top concentration. The method in brief: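 CYP2C9 activity was measured with a P450-Glo proluciferin substrate. Enzyme–substrate mix was held with compound for 10 min at room temperature, then NADPH regeneration solution was added for 1 h at 37C. Luciferin product was read as luminescence.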
Background: Reporter assays use an easily measured gene product as a stand-in for the process of interest.
As for `c1ccc(CNCc2ccccc2)cc1`, the Potency is 44.8 µM (active).
On to `CCCC[C@H]1CN(CC2CCOCC2)C(=O)OC12CCN(C1(C)CCN(C(=O)c3c(C)ncnc3C)CC1)CC2`, for which the “activity change, negative = inhibition” value was -10.7%.
Regarding `N[C@H]1C(O)O[C@H](CO)[C@H](O)[C@@H]1O` (some centres not stated), the “activity change, negative = inhibition” value was 11.8%.
Consider `Cn1c(NCCN(CCO)CCCc2ccc([N+](=O)[O-])cc2)cc(=O)n(C)c1=O`, for which the “activity change, negative = inhibition” value was -11.9% [at 53 µM].
Consider `CCOC(=O)C1=C(C)NC(C)=C(C(=O)OC)C1c1cccc([N+](=O)[O-])c1` (configuration not stated), for which the Potency was 0.977 µM (active).
As for `CC(=O)c1c(C)c([N+](=O)[O-])c(C(C)(C)C)c([N+](=O)[O-])c1C`, the “activity change, negative = inhibition” value is -27%.
Turning to `CCOc1ccc2[nH]cc(C(=O)NCc3ccccc3)c(=O)c2n1`, the Potency is 25.2 µM (active).
On the same count and under the same terms, under `O=C1[C@H](CC[C@H](O)c2ccc(F)cc2)[C@@H](c2ccc(O)cc2)N1c1ccc(F)cc1` stands 8.71 µM (active); under `COc1ccc2[nH]c(S(=O)Cc3ncc(C)c(OC)c3C)nc2n1` (configuration not stated), 17.4 µM (active).
Regarding `O=C(c1ccc(O)cc1)c1ccc(O)cc1`, the “activity change, negative = inhibition” value was -44.3%.
Regarding `O=C(Nc1ccccc1)OCC(CN1CCCCC1)OC(=O)Nc1ccccc1` (configuration not stated), the Potency was 17.4 µM (active).
For the compound `O=S1(=O)c2cccc3cccc(c23)N1CCCN1CCN(c2ccc(F)cc2)CC1`, the “activity change, negative = inhibition” value was 59.4% [at 53 µM].
Consider `CCCCCCCCCCCCCCCCCBr`, for which the activity change, negative = inhibition is 0.482% [at 23.6 µM].
For `O=C(O)C(c1ccc(Cl)cc1)c1ccc(Cl)cc1`, the Potency was 15.9 µM (active).
Take `O=C(Cl)c1ccc([N+](=O)[O-])cc1`: the “activity change, negative = inhibition” value was -14.8%.
In the case of `CC(C)c1ccc2c(C(C)C)cc(C(C)C)c(S(=O)(=O)O)c2c1`, the Potency was 29.2 µM (active).
For `Cn1c(=O)c2c(ncn2CC(O)CO)n(C)c1=O` (configuration not stated), the “activity change, negative = inhibition” value was 14.2% [at 53 µM].
